Results on three compounds are retold here after PubChem BioAssay.

The nature of test [1]: P. berghei load reduction in hepatocytes – cell-based, HepG2, luciferase luminescence, HepG2 viability, primary screen (AID 624349; in the data active means parasite load remaining mostly below about 12%, no sharp cut-off; inactive means mostly above about 10%;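 further: 100% = mean of DMSO negative control wells on the same plate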). Conditions: P. berghei liver stage in HepG2, luciferase luminescence, concentration not given here; parasite load remaining: stronger effect = lower value; viability: measured here: HepG2 viability without parasites.
Test [2] can be described thus: signal quenchers or enhancers, Cy5 substrate/SSB – biochemical, NIH Clinical Collection, E. coli SSB, artefact control for HCV NS3 helicase inhibitor project (AID 743268). To be noted: Cy5-oligo bound E. coli SSB, fluorescence interference.
Test [3] deals with Hepatitis C virus NS3 helicase. The test is described as follows: blockers of NS3h binding to DNA – biochemical, fluorescence polarization, NIH Clinical Collection, primary screen (AID 743270). To be noted: NS3 helicase binding to Cy5-dT15 DNA, stronger effect = higher value, concentration not given here. A general note: In fluorescence polarisation assays a small probe gives low polarisation when free and higher when bound to something large.

Test [4] has as its target Single-stranded DNA-binding protein (Escherichia coli (strain K12)) (UniProt P0AGE0). The test is described as follows: SSB-ssDNA binding inhibitors – biochemical, fluorescence polarization, NIH Clinical Collection, counter-screen for HCV NS3 helicase inhibitor project (AID 743271; in the data active means inhibition above about 28%). Conditions: E. coli SSB-DNA binding, stronger effect = higher value, concentration not given here.
The nature of test [5]: compounds distorting NS3 helicase fluorescence signal – biochemical, NIH Clinical Collection, artefact control for HCV NS3 helicase inhibitor project (AID 743272).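 Further: HCV NS3 helicase with a Cy5 labelled single stranded DNA probe.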 Conditions: fluorescence interference counterscreen, HCV NS3 helicase assay; stronger effect = lower value. A general note: The purpose of a counterscreen is to sort out artefacts and off-target activity.
The nature of test [6]: Wnt pathway potentiators raising nuclear beta-catenin – imaging, WNT3A-conditioned medium, mouse C2C12, NPC library, primary screen (AID 1117326; in the data active means nuclear beta-catenin stimulation mostly above about 4.2%, no sharp cut-off; inactive means mostly below about 10%). Conditions: stronger effect = higher value.
Test [7] in a line: stimulators of insulin release from INS-1E, primary screen, cell-based, 5 mM glucose, NPC library (AID 1117329;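 active means compound raises insulin release from rat beta cells at 5 mM glucose, no numeric limit stated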). To be noted: rat INS-1E insulin secretion, at 10 µM, stronger effect = higher value.
Test [8] can be described thus: growth inhibition of GSK3B-pretreated HCT116 cells – cell-based, CellTiter-Glo, 0.2 to 20 µM (AID 1117336;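 active means compounds lowering colon cancer cell viability after pretreatment blocking the GSK3B kinase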). Conditions: HCT116 viability after GSK3B inhibitor, at 20 µM, stronger effect = higher value.
Test [9] in a line: inhibition of endothelial tube formation, primary screen, imaging, VEGF stimulated, CD31 staining, tube area, NPC library (AID 1117340;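 active means compound that reduces growth-factor-driven endothelial tube area in a mixed cell culture, no cutoff stated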). Conditions: VEGF-stimulated ADSC/ECFC co-culture, at 10 µM, stronger effect = higher value.
The nature of test [10]: GLP1 release stimulators, primary, NCI-H716, NPC library (AID 1117341;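 active means compound raises GLP1 secretion from the human gut endocrine cells, with no numeric limit stated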). To be noted: NCI-H716 cells, at 10 µM, stronger effect = higher value.
The nature of test [11]: HCT116 colon cancer cell growth inhibition, primary screen, CellTiter-Glo luminescence, NPC library (AID 1117342;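 active means compounds that lower survival of HCT116 colon cancer cells in the luminescence readout, no numeric limit stated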). Conditions: at 20 µM (top of the series). In general terms: In ATP-based viability assays light output follows the ATP content of the culture.
Test [12] can be described thus: reduced SW480 viability measured with CellTiter-Glo, NPC library, primary (AID 1117343;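 active means compounds that lower viability of the colon cancer cells in the luminescence readout, with no numeric limit stated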). To be noted: CellTiter-Glo luminescence; at 20 µM (top of the series).
Test [13] in a line: NPC library primary testing for decreased DLD-1 cell viability via CellTiter-Glo (AID 1117346;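 active means compounds that lower survival of DLD-1 colon cancer cells in the luminescence readout, no cutoff given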). Conditions: DLD-1 viability, CellTiter-Glo luminescence; at 20 µM (top of the series).
Test [14] concerns the target 6-phosphogluconate dehydrogenase, decarboxylating (Homo sapiens) (UniProt P52209). The test is described as follows: inhibition of human phosphogluconate dehydrogenase – biochemical, recombinant enzyme, NADPH absorbance, primary screen (AID 1159550;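 active means at least 20% inhibition of 6-phosphogluconate dehydrogenase activity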). Conditions: recombinant 6PGD, NADPH absorbance 341 nm; at 10 µM; stronger effect = higher value.
Test [15] in a line: viability loss with induced miR-34 in A549 – imaging, A549 dox-inducible miR-34, nuclei and caspase counts, primary screen (AID 1347080;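 active means compounds whose cell count with miR-34 switched on is under 0.7 times the count with it off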). To be noted: A549 miR-34 inducible, Hoechst nuclei count, 48 h.
A short description of test [16]: MELAS cybrid and Rieske KO viability enhancers – cell-based, MELAS cybrids, Rieske KO mouse fibroblasts, CellTiter-Glo, primary screen (AID 1508586;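 active means mean z-score across replicates of 1.96 or higher in either the MELAS or the Rieske mutant cell line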;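 further: z relative to plate mean and SD of compound and empty wells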). To be noted: low glucose.
The target in test [17] is NAD(+) hydrolase SARM1 (Homo sapiens) (UniProt Q6SZW1). The test is described as follows: blocking NAD cleavage by SARM1 SAM-TIR – cell lysate, NAD-Glo luminescence (AID 1508614;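 active means compound whose remaining NAD level is above about 45 nM, limit read from the data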). Conditions: SAM-TIR HEK293T lysate NADase, at 1 µM, stronger effect = higher value.
Chain of NAD(+) hydrolase SARM1 (Homo sapiens) (Q6SZW1 whole entry, looked up, the tested form may be a part): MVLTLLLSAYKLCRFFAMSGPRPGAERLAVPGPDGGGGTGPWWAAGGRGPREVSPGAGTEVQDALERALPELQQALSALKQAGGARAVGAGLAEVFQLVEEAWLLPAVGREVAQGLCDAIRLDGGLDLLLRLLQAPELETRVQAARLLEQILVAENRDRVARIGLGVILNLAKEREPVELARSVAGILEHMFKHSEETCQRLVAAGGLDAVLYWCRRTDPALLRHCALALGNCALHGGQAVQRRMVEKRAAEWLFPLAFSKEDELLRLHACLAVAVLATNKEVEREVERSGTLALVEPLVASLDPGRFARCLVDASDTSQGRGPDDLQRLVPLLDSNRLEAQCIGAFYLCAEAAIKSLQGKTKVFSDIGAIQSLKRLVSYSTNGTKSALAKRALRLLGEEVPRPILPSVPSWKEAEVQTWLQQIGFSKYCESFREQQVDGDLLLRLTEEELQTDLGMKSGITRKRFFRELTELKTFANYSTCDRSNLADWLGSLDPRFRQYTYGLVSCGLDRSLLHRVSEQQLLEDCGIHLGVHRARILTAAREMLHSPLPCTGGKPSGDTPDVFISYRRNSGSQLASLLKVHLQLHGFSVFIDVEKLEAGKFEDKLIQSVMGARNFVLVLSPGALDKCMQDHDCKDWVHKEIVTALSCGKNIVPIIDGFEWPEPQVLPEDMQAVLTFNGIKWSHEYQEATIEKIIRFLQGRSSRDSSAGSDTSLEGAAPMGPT
The target of test [18] is Mitogen-activated protein kinase 7 (Homo sapiens) (UniProt Q13164). The test is described as follows: Gal4-ERK5 driven luciferase induction – cell-based, HTS, primary screen (AID 1508626;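 active means luciferase signal above three times the same-plate solvent-only control wells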;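 further: luciferase driven by Gal4-ERK5 fusion binding five Gal4 sites before minimal TATA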). To be noted: HeLa Gal4-ERK5 transactivation, 18 h, at 5 µM, stronger effect = higher value.
Chain of Mitogen-activated protein kinase 7 (Homo sapiens) (Q13164 whole entry, looked up, the tested form may be a part): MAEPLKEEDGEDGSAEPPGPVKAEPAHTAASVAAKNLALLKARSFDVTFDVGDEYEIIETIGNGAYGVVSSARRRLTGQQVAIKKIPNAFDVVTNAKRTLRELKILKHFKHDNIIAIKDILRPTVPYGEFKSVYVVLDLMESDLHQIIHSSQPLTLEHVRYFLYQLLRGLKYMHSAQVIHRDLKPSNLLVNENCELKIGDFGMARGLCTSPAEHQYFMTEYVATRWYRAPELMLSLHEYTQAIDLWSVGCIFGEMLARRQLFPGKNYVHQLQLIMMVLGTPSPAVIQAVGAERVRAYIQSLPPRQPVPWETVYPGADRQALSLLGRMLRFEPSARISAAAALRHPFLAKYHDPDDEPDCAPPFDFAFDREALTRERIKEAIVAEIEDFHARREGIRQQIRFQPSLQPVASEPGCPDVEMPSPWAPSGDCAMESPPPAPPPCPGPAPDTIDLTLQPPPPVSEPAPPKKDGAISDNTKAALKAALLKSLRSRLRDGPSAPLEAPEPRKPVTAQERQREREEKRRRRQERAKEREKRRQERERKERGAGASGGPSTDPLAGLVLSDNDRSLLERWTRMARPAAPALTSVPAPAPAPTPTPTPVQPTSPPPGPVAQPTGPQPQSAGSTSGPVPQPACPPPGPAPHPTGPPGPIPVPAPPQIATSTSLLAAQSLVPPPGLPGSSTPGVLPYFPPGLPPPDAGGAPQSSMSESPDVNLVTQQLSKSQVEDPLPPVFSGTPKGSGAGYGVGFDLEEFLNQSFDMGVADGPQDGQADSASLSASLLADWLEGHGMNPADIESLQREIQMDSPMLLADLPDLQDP
In another test the test system is F380Y. The test is described as follows: BK channel mutant inhibitors and activators – cell-based, U2OS BacMam, thallium flux, beta subunits, selectivity assay, profiling panel (AID 1259406;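 active means thallium flux through the channel raised or lowered by more than 3 SD from vehicle-only wells, actives on both sides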;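 further: initial slope of Thallos dye fluorescence rise after thallium is added; log ratio against the mean of 0.3% DMSO vehicle wells on the same plate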). To be noted: U2OS BacMam BK variants, at 30 µM.
Setting [19] is: stronger effect = lower value, cell number ratio, induced over uninduced.
Where [20] appears, read: measured here: relative caspase fold change +Dox/-Dox.
Setting [21] is: measured here: total cells with miR-34 induction, stronger effect = lower value.
The mark [22] stands for this setting: measured here: total cells without miR-34 induction.
Setting [23] is: MELAS cybrid survival, CellTiter-Glo 48 h, stronger effect = higher value.
The mark [24] stands for this setting: Rieske KO mouse fibroblast survival, CellTiter-Glo 72 h.

“And” between values parts separate entries of the source, which are not always exact repeats. Identical values can stand only once. The source made the active and inactive calls. Unless noted, how the calls were made is not given here.

Chain of 6-phosphogluconate dehydrogenase, decarboxylating (Homo sapiens) (P52209 whole entry, looked up): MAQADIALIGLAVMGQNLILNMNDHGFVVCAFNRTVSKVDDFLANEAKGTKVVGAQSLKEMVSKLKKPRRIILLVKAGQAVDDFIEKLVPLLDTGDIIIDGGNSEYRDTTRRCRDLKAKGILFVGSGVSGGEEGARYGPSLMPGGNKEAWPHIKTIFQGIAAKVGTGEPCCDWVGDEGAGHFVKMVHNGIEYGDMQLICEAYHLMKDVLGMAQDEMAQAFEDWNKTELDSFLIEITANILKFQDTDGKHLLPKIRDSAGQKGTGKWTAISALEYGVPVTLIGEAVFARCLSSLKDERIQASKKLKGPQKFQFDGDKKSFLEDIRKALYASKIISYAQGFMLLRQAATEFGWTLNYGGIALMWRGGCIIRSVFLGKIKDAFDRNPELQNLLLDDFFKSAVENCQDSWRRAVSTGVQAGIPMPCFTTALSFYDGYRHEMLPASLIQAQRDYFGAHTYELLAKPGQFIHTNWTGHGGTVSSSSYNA

For the compound `CC(COc1ccccc1)NC(C)C(O)c1ccc(O)cc1` (configuration not stated), in test [1], the parasite load remaining is 51.4% (inactive) and 31.5% (inactive) and 101% (inactive). The viability in test [1] is 103% and 49.4% and 92.3%. In addition, the fluorescence ratio in test [2] was 1 (inactive); in test [5] it was 0.91 (inactive). Further, the figures for the inhibition in test [3], in [4] and in test [14] were -4.09% (inactive), 1.81% (inactive) and 0.0758% (inactive), respectively. Further, the nuclear beta-catenin stimulation in test [6] (at 10 µM) is 2.4% (inactive); in test [6] (stimulation, at 2 µM) it was -1%. In addition, the insulin secretion stimulation in test [7] is 3% (inactive). In addition, the viability decrease in test [8] was -3.4% (inactive). Moreover, the tube area decrease in test [9] is 15.3% (inactive). Besides, in test [10], the GLP1 secretion stimulation is 2.4% (inactive). The inhibition of viability in [11] is 18.7% (inactive). Moreover, the viability decrease (inhibition) in test [12] was 42.3% (inactive); in test [13], -4.6% (inactive). The fold change in test [15] (setting [19]) is 0.93 (inactive) and 0.88 (inactive); in [15] (setting [20]) it was 1.41 and 1.05. Further, the cell count in test [15] (setting [21]) was 10000 and 8140; in [15] (setting [22]), 10800 and 9240. Moreover, the z-score in [16] (setting [23]) was 0.843 (inactive); in test [16] (setting [24]) it was 0.798. Further, the remaining NAD in [17] was 10 nM (inactive). Further, the luciferase signal in test [18] was 72 AU (inactive). Moreover, the log fold change Tl+ flux in the test on F380Y was -0.000146 (inactive).
As to `Cc1onc(-c2ccccc2)c1-c1ccc(S(N)(=O)=O)cc1`, the parasite load remaining in test [1] is 163% (inactive) and 88.9% (inactive). The viability in test [1] was 90.7% and 71.3%. Also, the figures for the fluorescence ratio in [2] and in test [5] were 1 (inactive) and 0.93 (inactive), respectively. Moreover, the inhibition was -1.19% (inactive) in test [3], -2.41% (inactive) in [4] and -1.63% (inactive) in test [14]. Besides, the nuclear beta-catenin stimulation in [6] (at 10 µM) is 1.5% (inactive); in test [6] (stimulation, at 2 µM) it was 1.6%. Also, the insulin secretion stimulation in test [7] was -0.9% (inactive). The viability decrease in test [8] is -37.3% (inactive). For the same compound, the tube area decrease in [9] is 32.7% (inactive). In test [10], the GLP1 secretion stimulation is 4.8% (inactive). Also, the inhibition of viability in [11] is 33.5% (inactive). The viability decrease (inhibition) was 54% (active) in test [12] and 32.5% (inactive) in [13]. Also, the fold change was 0.904 (inactive) and 0.903 (inactive) in test [15] (setting [19]); 1.68 and 0.72 in test [15] (setting [20]). The cell count was 8880 and 8040 in test [15] (setting [21]); 9820 and 8900 in [15] (setting [22]). Also, the z-score in test [16] (setting [23]) is -0.154 (inactive) and 0.659 (inactive); in [16] (setting [24]), -0.131 and 0.628. In addition, in [18], the luciferase signal was 64 AU (inactive). The log fold change Tl+ flux with F380Y is 0.0649 (inactive).
For `CC1=C(C(=O)O)N2C(=O)[C@@H](NC(=O)[C@H](N)c3ccccc3)[C@H]2SC1`, the parasite load remaining in test [1] is 125% (inactive) and 69.1% (inactive) and 137% (inactive). Besides, in test [1], the viability is 119% and 79.9% and 115%. The figures for the fluorescence ratio in test [2] and in test [5] were 1.01 (inactive) and 0.97 (inactive), respectively. For the same compound, the inhibition in test [3] was 8.32% (inactive); in test [4], 8.37% (inactive); in [14], 8.67% (inactive). For the same compound, the nuclear beta-catenin stimulation in test [6] (at 10 µM) is 3.8% (inactive); in test [6] (stimulation, at 2 µM), 0.2%. In [7], the insulin secretion stimulation is -0.9% (inactive). Also, the viability decrease in test [8] is 7.2% (inactive). Further, the tube area decrease in test [9] is -2.6% (inactive). Besides, the GLP1 secretion stimulation in test [10] was 22.8% (active). In addition, the inhibition of viability in [11] was 24.3% (inactive). The viability decrease (inhibition) is 44.6% (inactive) in [12] and 11.8% (inactive) in test [13]. In addition, the fold change in [15] (setting [19]) was 0.846 (inactive); in [15] (setting [20]) it was 1.36. For the same compound, the cell count in [15] (setting [21]) came out at 9200; in test [15] (setting [22]) it was 10900. Further, the remaining NAD in test [17] was 10 nM (inactive). For the same compound, the luciferase signal in test [18] is 40 AU (inactive). The log fold change Tl+ flux in the test with F380Y was -0.036 (inactive).

Broadly, the viability is a read-out of living cells in per cent, often relative to untreated cells. As usually defined, the inhibition is the relative decrease from the control value, in per cent.
